# The whole screen tested about 310,000 compounds, of which about 14,000 (4.5%) showed an effect of 50% or more. Effects have a minus sign here. This excerpt belongs to a sample that is enriched for strong results.
# Target: human ether-à-go-go-related gene (hERG) potassium channel (human, UniProt Q12809)
# Assay: primary screen, population patch clamp on CHO cells stably expressing hERG; higher = less effect of the substance
# 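Also: peak tail current of the secondary pulse compared with the same well before compound.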
# Sequence of human ether-à-go-go-related gene (hERG) potassium channel (Q12809 whole entry, looked up): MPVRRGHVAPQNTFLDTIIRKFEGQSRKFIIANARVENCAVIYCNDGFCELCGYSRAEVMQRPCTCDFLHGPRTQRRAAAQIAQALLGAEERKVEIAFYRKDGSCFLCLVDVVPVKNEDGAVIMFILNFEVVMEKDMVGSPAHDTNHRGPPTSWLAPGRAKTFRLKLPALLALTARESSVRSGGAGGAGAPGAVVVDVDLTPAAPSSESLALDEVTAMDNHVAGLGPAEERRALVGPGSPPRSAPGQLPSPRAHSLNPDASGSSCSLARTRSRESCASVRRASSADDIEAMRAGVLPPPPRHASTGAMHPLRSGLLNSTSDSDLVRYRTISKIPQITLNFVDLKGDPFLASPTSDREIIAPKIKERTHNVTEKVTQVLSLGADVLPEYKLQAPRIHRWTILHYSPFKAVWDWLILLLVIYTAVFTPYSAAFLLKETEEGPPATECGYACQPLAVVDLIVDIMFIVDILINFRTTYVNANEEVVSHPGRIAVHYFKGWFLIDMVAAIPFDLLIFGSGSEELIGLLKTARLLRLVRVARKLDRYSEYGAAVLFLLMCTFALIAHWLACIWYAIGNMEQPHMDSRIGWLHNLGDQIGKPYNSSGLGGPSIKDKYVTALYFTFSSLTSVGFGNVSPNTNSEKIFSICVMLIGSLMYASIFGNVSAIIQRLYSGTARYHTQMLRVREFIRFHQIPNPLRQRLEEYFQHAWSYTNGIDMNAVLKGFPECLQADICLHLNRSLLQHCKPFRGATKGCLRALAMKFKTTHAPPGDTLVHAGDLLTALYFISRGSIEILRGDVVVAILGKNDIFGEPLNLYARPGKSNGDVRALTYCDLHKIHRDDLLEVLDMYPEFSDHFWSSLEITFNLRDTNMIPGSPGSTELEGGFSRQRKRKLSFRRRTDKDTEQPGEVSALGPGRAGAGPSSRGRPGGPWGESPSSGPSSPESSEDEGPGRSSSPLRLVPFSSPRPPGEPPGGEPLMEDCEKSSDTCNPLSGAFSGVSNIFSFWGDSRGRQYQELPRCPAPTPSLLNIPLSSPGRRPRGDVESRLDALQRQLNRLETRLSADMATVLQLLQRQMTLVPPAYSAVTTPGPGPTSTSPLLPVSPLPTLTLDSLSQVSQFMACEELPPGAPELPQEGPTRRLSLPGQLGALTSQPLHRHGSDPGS
row,SMILES,"hERG current change (%, negative = inhibition) at 10uM"
1,Cc1nc(SCC(=O)Nc2ccc(CN3CCCC3)cc2)c2c(C)c(C)sc2n1,-35.3%
2,O=C(CCN1C(=O)/C(=C/c2ccccc2F)SC1=S)NC1C=CS(=O)(=O)C1 (stereo not drawn),15.3%
3,O=C(NC1CCN(Cc2ccccc2)CC1)C1CCN(S(=O)(=O)c2cccc3nsnc23)CC1,-23.7%
4,CNC(=O)c1csc(Cc2c(Cl)sc3ccc(Cl)cc23)n1,-2.3%
5,COc1ccccc1CCNC(=O)c1c(C)nn(CC(C)C)c1Cl,-4.9%
6,CNS(=O)(=O)c1cccc(C(=O)NCC2(N3CCOCC3)CCCCC2)c1,9.92%
7,CCCNC(=O)c1ccc(N2CCC3(CC2)CC(c2cccc(Br)c2)=NO3)c(NC(=O)c2ccccc2)c1,-0.8%
8,Cc1nc2c(-c3ccc(F)cc3)c(C)nn2c(C)c1CCC(=O)N1CCN(c2ccccn2)CC1,-69.5%
9,Cc1ccc(-c2nn(-c3ccccc3)cc2C(=O)N2CCN(C3CCS(=O)(=O)C3)CC2)cc1 (stereo not drawn),-68.8%
10,CCN(CC)S(=O)(=O)c1ccc2c(c1)c(=O)c(C(=O)NCCc1ccccc1)cn2C,-0.204%
11,CCCCN(C1CCS(=O)(=O)C1)S(=O)(=O)c1ccc(OC)cc1 (stereo not drawn),-24.5%
12,Nc1ccccc1SCc1ccccc1,-2.24%
13,CCn1cnc2c(oc3ccccc32)c1=O,18.3%
14,O=C1CCC([N+](=O)[O-])C(c2ccc(Br)cc2)N1 (stereo not drawn),7.57%
15,CCOc1ccc(S(=O)(=O)N(CC)CC(=O)NCc2ccncc2)cc1,-13.2%
16,COc1ccc2cc(-c3[nH]ncc3CN3CCCC3c3nonc3C)ccc2c1 (stereo not drawn),0.998%
17,CC1CN(C(=O)CSc2nc(N)cc(N)n2)CC(C)O1 (stereo not drawn),-10.3%
18,CCOC(=O)CNC(=O)C1CCN(S(=O)(=O)c2ccc(-c3nn[nH]n3)cc2)CC1,8.58%
19,Cc1ccc(C(=O)NCc2ccccn2)cc1S(=O)(=O)N1CCOCC1,8.99%

row,SMILES,"hERG current change (%, negative = inhibition) at 10uM"
1,COCCNC(=O)c1ccc(CS(=O)(=O)c2ccc(OC)cc2)o1,-0.154%
2,O=C(O)c1ccc(NS(=O)(=O)c2ccc(Cl)c(Cl)c2)cc1O,-1.71%
3,O=C(NC1CC2CCCC(C1)N2Cc1ccc(F)cc1)c1ccc(F)cc1 (stereo not drawn),-70.8%
4,O=c1[nH]ncn2cccc12,24.1%
5,Cc1ccc(OCC(=O)Oc2c(C)cccc2C)cc1,16.8%
6,COc1ccc(NC(=O)C2CCN(S(=O)(=O)c3ccc4[nH]c(=O)oc4c3)CC2)c(OC)c1,3.47%
7,O=C(CN1CCN(C/C=C/c2ccccc2)CC1)Nc1ccc(F)cc1F,-78.1%
8,Cc1cc(Cn2nnc3ccccc32)c(O)c(C(C)(C)C)c1,19.3%
9,O=C(Nc1cccnc1)/C(N=Nc1c(Cl)cccc1Cl)=C(\O)c1ccccc1,18.8%
10,CCc1sc(C(=O)N2CCC3(CC2)OCCO3)cc1Br,-7.08%
11,CCCOc1ccc(N2CC(C(=O)Nc3ccc(N4CCOCC4)cc3)CC2=O)cc1 (stereo not drawn),36%
12,CCn1cc(C(=O)N[C@@H](CCSC)C(=O)NCCO)c(=O)c2cc3c(cc21)OCO3,20.6%
13,O=C(OCC(=O)N1CCCCC1)c1ccc2c(c1)C(=O)N(Cc1ccco1)C2=O,-28%
14,CC1(c2ccccc2)O[C@@H]2C[C@H]3[C@@H]4CCC5=CC(=O)C=C[C@]5(C)[C@@]4(F)[C@@H](O)C[C@]3(C)[C@]2(C(=O)CO)O1 (stereo partly drawn),-78.6%
15,Clc1ccc(C[n+]2c(-c3ccccc3)cc(-c3ccccc3)cc2-c2ccccc2)cc1.[O-][Cl+3]([O-])([O-])[O-],-79.5%
16,O=C(OCc1c(F)cccc1Cl)c1cnc2ccccc2n1,17.6%
17,COc1ccccc1NS(=O)(=O)c1cccc(NC(=O)c2ccc3ccccc3n2)c1,3.05%
18,O=C(c1cccc(Cl)c1)N1CCC(=O)N(C(COCc2ccccc2)Cc2ccccc2)CC1 (stereo not drawn),-51.9%
19,COc1ccc(-n2cc(CNC(C)c3ccncn3)c(-c3cccc(F)c3)n2)cc1 (stereo not drawn),-59.4%

row,SMILES,"hERG current change (%, negative = inhibition) at 10uM"
1,O=C(C1CCCN(S(=O)(=O)c2ccc(Br)cc2)C1)N1CCOCC1 (stereo not drawn),-13.8%
2,Cc1ccc(N2CC(C(=O)N3CCC(c4nc5ccccc5[nH]4)CC3)CC2=O)cc1C (stereo not drawn),-46.2%
3,c1ccc2c(c1)nnn2-c1ncnc2sc3c(c12)CCCC3,-12.2%
4,COC(=O)C1=C(C)OC(N)=C(C#N)C1c1cc(OC)c(OCC(N)=O)cc1Cl (stereo not drawn),-10%
5,CC(=O)N1CCN=C1SCc1ccccc1F,12.6%
6,O=C(Nc1cccc([N+](=O)[O-])c1)C12CC3CC(C1)CC(n1cnc([N+](=O)[O-])n1)(C3)C2,-67.8%
7,CCC(=NCc1ccccc1)c1c(C(F)(F)F)[nH]n(-c2nc3ccccc3s2)c1=O,12.6%
8,Cc1cc(NCC2CCCO2)n2c(nc3ccccc32)c1C#N (stereo not drawn),-21.2%
9,COc1ccc(-c2cc(C(=O)N3CCN(C(=O)c4ccco4)CC3)[nH]n2)cc1,-31.6%
10,Cc1cc(C)cc(N(CCC(=O)Nc2nnc(C3CC3)s2)S(=O)(=O)c2ccc(Cl)cc2)c1,4.63%
11,COc1ccccc1CC(=O)N1CCCC(CCC(=O)NCc2ccccc2F)C1 (stereo not drawn),2.97%
12,CCOC(=O)N1CCC(N2CCCC(CO)(Cc3cccc(Cl)c3)C2)CC1 (stereo not drawn),-49%
13,Cc1ccc(C(=O)c2c3ccc([N+](=O)[O-])cc3[n+]([O-])n2CCCC(N)=O)cc1,-36.6%
14,CC1CCN(C(=O)N2c3ccccc3Sc3ccccc32)CC1,-5.69%
15,COc1ccccc1CN1CCN(C(CC(C)C)c2nnnn2Cc2cccs2)CC1.Cl (stereo not drawn),-57.9%
16,O=C(COC(=O)c1ccccc1O)Nc1cc(S(=O)(=O)N2CCCCCC2)ccc1Cl,-9%
17,CCCC(=O)Nc1cccc(NC(=O)c2cccc([N+](=O)[O-])c2C)c1,-12.8%
18,CCOc1ccc(C(=O)Nc2c(C(=O)N3CCC(N4CCCCC4)CC3)oc3ccccc23)cc1,-83.2%
19,COc1cc(/C=N\NC(=O)c2cccnc2)ccc1OC(=O)c1ccccc1Cl,-7.3%
